# Source: PubChem BioAssay (NCATS)
# Where “and” joins values, the source holds several entries; their conditions need not be identical. Identical values can stand only once. Records with an inconclusive call do not appear. Where a call stands in place of a potency, no number is given. Values without a mark were called inactive. Calls of active or inactive are those of the source. Calls follow the shape of the dose curve; as a rule, active = well fitted curve in the direction sought with a large enough effect; inconclusive = small, poorly fitted or top-dose-only effect, or another doubt; inactive = no such curve, though single readings can be large; an effect the other way counts as inactive or inconclusive. Numbered stars: 1 amine (or outer) side, 2 acyl side, 3 side chain; on linkers, the order of the positions; unused ones are H or OH. Square brackets hold non-standard residues; d marks the D form. Peptide text beside a SMILES is read from it. X3 = CC(CC(O[*:1])C(=O)[*:2])C(=O)O; NMeV = CN[CH](C(=O)O)C(C)C; NMeA = CN[CH](C)C(=O)O; βAla = NCCC(=O)O
# Legend:
# [1] = molecular target: Cellular tumor antigen p53 (Homo sapiens) (UniProt P04637); assay: Primary qHTS for small molecule compounds that upregulate eGFP-tagged delta133p53alpha (in N-terminal) cells. (AID 2060322); settings: NCI-H358 eGFP-delta133p53alpha fluorescence, 24 h; activation: hits give high values; also: nearly all actives have a fitted effect of over 75% in size; also: potency is read from the fitted curve at half-maximal effect
# How it was run: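 NCI-H358 cells pre-induced 24 h with 10 ng/ml doxycycline to express N-terminal eGFP-delta133p53alpha, then dosed 24 h at 37C without doxycycline; fixed, Hoechst-stained, GFP intensity by laser scanning cytometry, normalized to DMSO (0%) and 57.5 uM 5-azacytidine (100%).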
# [2] = molecular target: Aldehyde dehydrogenase, mitochondrial (Homo sapiens) (UniProt P05091); assay: qHTS for Inhibitors of the Aldehyde Dehydrogenase Family (ALDH2) Primary screen (AID 2061308); settings: ALDH2 enzyme inhibition qHTS, 1536-well; series mostly up to 56 µM; also: nearly all actives have a fitted effect of over 55% in size
# [3] = molecular target: Retinaldehyde dehydrogenase 3 (Homo sapiens) (UniProt P47895); assay: qHTS for Inhibitors of the Aldehyde Dehydrogenase Family (ALDH1A3) Primary screen (AID 2061315); settings: ALDH inhibition qHTS; series mostly up to 56 µM
# [4] = BET inhibitor-based combinations targeting novel dependencies in MECOM-rearranged (r) AML: SET-2 cell line (AID 2202231); settings: SET-2 AML cells viability, CellTiter-Glo luminescence, 48 h; viability: hits give low values, concentration not given here; also: nearly all actives have a fitted effect of over 35% in size; also: potency is read from the fitted curve at half-maximal effect
# How it was run: (§1)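 Here, 11-point titrations of each agent were applied to 500 seeded cells and incubated 48 hr; CellTiter-Glo signal, scaled against DMSO and empty wells, was integrated as AUC, then Z-scored within the individual line.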
# [5] = BET inhibitor-based combinations targeting novel dependencies in MECOM-rearranged (r) AML: OCI-AML3 cell line (AID 2202232); settings: CellTiter-Glo luminescence, 48 h; Potency: OCI-AML3 viability; series mostly up to 46 µM; also: potency is read from the fitted curve at half-maximal effect; nearly all actives have a fitted effect of over 35% in size
# How it was run: as §1
# [6] = BET inhibitor-based combinations targeting novel dependencies in MECOM-rearranged (r) AML: UCSD-AML1 cell line (AID 2202235); settings: UCSD-AML1 AML cells viability, CellTiter-Glo, 48 h; series mostly up to 46 µM; also: nearly all actives have a fitted effect of over 40% in size; also: potency is read from the fitted curve at half-maximal effect
# How it was run: (§2)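 Normalized to DMSO and empty-well controls, the luminescence data from CellTiter-Glo after 48 hr drug exposure were fitted across 11 concentrations. Reported metrics are area under the dose-response curve and its Z-transformed form.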
# [7] = BET inhibitor-based combinations targeting novel dependencies in MECOM-rearranged (r) AML: AML-194 cell line (AID 2202237; also: nearly all actives have a fitted effect of over 40% in size); settings: AML-194 (MECOM-r AML) viability, CellTiter-Glo, 48 h; series mostly up to 46 µM
# How it was run: as §1
# [8] = BET inhibitor-based combinations targeting novel dependencies in MECOM-rearranged (r) AML: MV-4-11 cell line (AID 2202233); settings: MV-4-11 AML viability, CellTiter-Glo luminescence, 48 h; series mostly up to 46 µM; also: nearly all actives have a fitted effect of over 45% in size; also: potency is read from the fitted curve at half-maximal effect
# How it was run: as §2
# [9] = BET inhibitor-based combinations targeting novel dependencies in MECOM-rearranged (r) AML: HNT-34 cell line (AID 2202234); settings: HNT-34 AML viability, CellTiter-Glo luminescence, 48 h; series mostly up to 46 µM; also: potency is read from the fitted curve at half-maximal effect; nearly all actives have a fitted effect of over 35% in size
# How it was run: as §2
# [10] = BET inhibitor-based combinations targeting novel dependencies in MECOM-rearranged (r) AML: AML-191 cell line (AID 2202236; also: nearly all actives have a fitted effect of over 35% in size; also: potency is read from the fitted curve at half-maximal effect); settings: AML-191 viability, CellTiter-Glo luminescence, 48 h; series mostly up to 46 µM
# How it was run: as §1
# Sequence of Cellular tumor antigen p53 (Homo sapiens) (P04637 whole entry, looked up): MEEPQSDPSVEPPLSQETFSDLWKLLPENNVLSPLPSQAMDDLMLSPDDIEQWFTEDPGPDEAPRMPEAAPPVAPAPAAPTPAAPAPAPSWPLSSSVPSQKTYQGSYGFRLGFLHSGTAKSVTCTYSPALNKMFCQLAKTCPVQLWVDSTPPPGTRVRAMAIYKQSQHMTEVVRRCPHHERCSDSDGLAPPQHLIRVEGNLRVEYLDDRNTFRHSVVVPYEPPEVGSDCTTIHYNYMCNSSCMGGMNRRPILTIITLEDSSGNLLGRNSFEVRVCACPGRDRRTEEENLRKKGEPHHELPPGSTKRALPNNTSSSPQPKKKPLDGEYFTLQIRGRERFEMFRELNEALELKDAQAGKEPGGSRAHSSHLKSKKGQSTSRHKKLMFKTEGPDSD
smiles,measurement,setting,value
COC(=O)[C@@]12C(=O)C(C)C(=O)[C@]1(C)C(C)=C[C@H]1[C@]3(C=O)CC[C@H](OC(C)=O)C(C)(C)[C@H]3CC[C@@]12C (stereo partly drawn),activation,[1],19.1%
same,Potency,[2],inactive
same,Potency,[3],inactive
N#CC(O[C@@H]1O[C@H](CO)[C@@H](O)[C@H](O)[C@H]1O)c1ccccc1 (stereo partly drawn),activation,[1],13%
same,Potency,[2],inactive
same,Potency,[3],inactive
CC(C)C1(OO)C=C2C(=O)CC3C(C)(C(=O)O)CCCC3(C)C2CC1 (stereo not drawn),activation,[1],11.5%
same,Potency,[2],inactive
same,Potency,[3],inactive
C[C@]12CC[C@H](OC3OC(CO)C(O)C(O)C3OC3OC(CO)C(O)C(O)C3O)C[C@@H]1CC[C@@H]1C2CC[C@]2(C)[C@@H](C3=CC(=O)OC3)CC[C@]12O (stereo partly drawn),activation,[1],13.4%
same,Potency,[2],inactive
same,Potency,[3],inactive
C=C1CC[C@H]2[C@@H](/C=C(\C)C(=O)[C@@]3(OC(C)=O)C[C@H](C)[C@H](OC(=O)c4ccccc4)[C@@H]3[C@H]1OC(C)=O)C2(C)C,activation,[1],-11.5%
same,Potency,[2],inactive
same,Potency,[3],inactive
COC1CC(=O)C23C(=O)NC(CC(C)C)C2C(C)=C(C)C(OO)C3/C=C(\C)CCC(O)C1O (stereo not drawn),activation,[1],-4.58%
same,Potency,[2],inactive
same,Potency,[3],inactive
COC1=CC(=O)O[C@@H](/C=C/c2ccccc2)C1,activation,[1],-10.7%
same,Potency,[2],inactive
same,Potency,[3],inactive
CCC(C)C1NC(=O)C2CCCN2C(=O)C(CC(C)C(=O)O)OC(=O)CCNC(=O)C(C)N(C)C(=O)C(C(C)C)N(C)C1=O (stereo not drawn) (cyclo([X3]PI[NMeV][NMeA][βAla]); configuration not given here),activation,[1],-10.7%
same,Potency,[2],inactive
same,Potency,[3],inactive
CC1CCCC(=O)CCC/C=C/c2cc(O)cc(O)c2C(=O)O1 (stereo not drawn),activation,[1],7.14%
same,Potency,[2],inactive
same,Potency,[3],inactive
CC1=C2C(=O)C3[C@@H](CC=C4C[C@@H](O)CC[C@@]43C)[C@@H]2CC[C@]12O[C@@H]1C[C@H](C)CN[C@H]1[C@H]2C (stereo partly drawn),activation,[1],4.58%
same,Potency,[2],inactive
same,Potency,[3],inactive
CCOC(=O)c1ccnc2cc(C(OCCN3CCCCC3)c3ccccc3Cl)sc12 (stereo not drawn),activation,[1],-5.67%
same,Potency,[2],inactive
same,Potency,[3],inactive
CC(C)(O)/C=C/C(=O)[C@](C)(O)[C@H]1[C@H](O)C[C@@]2(C)[C@@H]3CC=C4[C@@H](C[C@H](O)C(=O)C4(C)C)[C@]3(C)C(=O)C[C@]12C,Potency,[1],4.65 µM (active)
same,Potency,[2],inactive
same,Potency,[3],inactive
COc1ccc(N(C(=O)Oc2c(C)cccc2C)c2ccnc(Nc3ccc(N4CCN(C)CC4)cc3)n2)c(OC)c1,activation,[1],-14.2%
same,Potency,[2],inactive
same,Potency,[3],inactive
same,viability,[4],117%
same,Potency,[5],5.9 µM (active)
same,Potency,[6],inactive
same,Potency,[7],inactive
CN1CCC2=C(C1)c1ccccc1Cc1ccccc12,activation,[1],16.2%
same,Potency,[2],inactive
same,Potency,[3],inactive
CC[C@H]1C[C@@H]2CC[C@@H](O2)[C@@H](C)C(=O)O[C@H](CC)C[C@H]2CC[C@H](O2)[C@H](C)C(=O)O[C@@H](C)C[C@@H]2CC[C@@H](O2)[C@@H](C)C(=O)O[C@H](CC)C[C@H]2CC[C@H](O2)[C@H](C)C(=O)O1,activation,[1],-0.893%
same,Potency,[2],inactive
same,Potency,[3],inactive
c1cncc(OC[C@@H]2CCN2)c1,activation,[1],-4.3%
same,Potency,[3],inactive
CC1(N2CCC(n3c([C@@H]4CCCNC4)nc4ccccc43)CC2)CCCCCCC1,activation,[1],44.9% and 4.3%
same,Potency,[2],inactive
same,Potency,[3],inactive
same,Potency,[5],16.6 µM (active)
same,Potency,[8],16.6 µM (active)
same,Potency,[9],20.9 µM (active)
C=C1[C@@]23C(=O)O[C@H](C)[C@]24O[C@@]2(C(=C)[C@]5(C=CC(=O)OC5(C)C)CC[C@]32C)[C@H](O)[C@@]1(C)OC4=O,activation,[1],13%
same,Potency,[3],inactive
COc1cc(C)[nH]c(=O)c1CNC(=O)c1c(C)n([C@H](C)C2CCOCC2)c2ccccc12,activation,[1],-8.11%
same,Potency,[2],inactive
same,Potency,[3],inactive
same,viability,[4],113%
same,Potency,[8],inactive
same,Potency,[6],inactive
same,Potency,[10],inactive
Cc1c(N2C(=O)[C@@H]3[C@H](O)CCN3C2=O)ccc(C#N)c1Cl,activation,[1],3.82%
same,Potency,[2],inactive
same,Potency,[3],inactive
C/C=C(/C)C(=O)O[C@H]1C(C)=C2[C@H]([C@@H]1OC(=O)CCCCCCC)[C@@](C)(OC(C)=O)C[C@H](OC(=O)CCC)[C@@]1(O)[C@H]2OC(=O)[C@@]1(C)O,Potency,[1],33.8 µM (active)
same,Potency,[2],inactive
same,Potency,[3],inactive
same,Potency,[4],263 nM (active)
same,Potency,[5],0.662 µM (active)
same,Potency,[8],0.166 µM (active)
same,Potency,[9],0.0525 µM (active)
same,Potency,[6],132 nM (active)
same,Potency,[10],417 nM (active)
